Results reported in PubChem BioAssay AID590 (National Center for Advancing Translational Sciences (NCATS), 2007).
The campaign covered roughly 59,000 compounds. About 6,500 (11%) were called active. Inconclusive results (about 15%) are left out. No stated cut-off is given here; in the data, active means max dye-equivalent concentration above about 10 nM; inconclusive means mostly about 1.1 nM to 9.6 nM; inactive means weaker than that. The sample as a whole holds a higher share of actives than the screen did.

Test: qHTS Assay for Spectroscopic Profiling in A350 Spectral Region
Settings: Compound autofluorescence, 340/450 nm, Alexa 350 dye-equivalents; active compounds read high
With COCCNC(=O)CN(C(=O)CCC(=O)Nc1cc(C)on1)c1ccc(C)cc1C the max dye-equivalent concentration was “inactive”.
With CCC(C)NC(=O)C1CCC(=O)N1Cc1ccc(C)cc1 (stereo not given) the max dye-equivalent concentration was “inactive”.
With CCOc1cccc(NC(=O)CC#N)c1 the max dye-equivalent concentration was “inactive”.
With COc1cc(-c2noc(C3CCCN(S(=O)(=O)c4cccc(Cl)c4)C3)n2)cc(OC)c1OC (stereo not given) the max dye-equivalent concentration was “inactive”.
For COc1ccccc1Nc1ncnc2c1oc1ccccc12, the max dye-equivalent concentration was 84 nM (active).
With Cc1cccc(N(CC(O)CN(C)C)S(=O)(=O)c2ccccc2)c1 (stereo not given) the max dye-equivalent concentration was “inactive”.
For COc1ccccc1CNc1cc(-c2ccccc2CN(C)C)ncn1, the max dye-equivalent concentration was “inactive”.
With CC(=O)c1cc(-c2ccccc2)[nH]c1N1CCCC1 the max dye-equivalent concentration was “inactive”.
In the case of CCc1nnc(NC(=O)C2CCCN2S(=O)(=O)c2ccccc2)s1 (stereo not given), the max dye-equivalent concentration is reported as 16 nM (active).
With C=CCn1c(CC(=O)Nc2cccc(OC)c2)nnc1SCC(=O)NC1CCCCC1 the max dye-equivalent concentration was “inactive”.
In the case of c1ccc2c(Nc3ccncc3)nc(-c3ccc4c(c3)OCO4)nc2c1, the max dye-equivalent concentration is reported as 11 nM (active).
With Cc1ccc2[nH]c3c(c2c1)CN(C(=O)CN1CCN(c2ccccc2)CC1)CC3 the max dye-equivalent concentration was “inactive”.
For COc1ccc(C2=CC(c3cccc(OC)c3)n3nnnc3N2)cc1 (stereo not given), the max dye-equivalent concentration was 15 nM (active).
With CCOC(=O)CCC(=O)OCC(=O)NC(C)C1CC2CCC1C2 (stereo not given) the max dye-equivalent concentration was “inactive”.
With O=C(NCc1cccs1)C1CCN(S(=O)(=O)c2ccc3c(c2)OCCO3)CC1 the max dye-equivalent concentration was “inactive”.
In the case of Cc1ccc(-n2nc3cc(Cl)c(NC(=O)c4ccco4)cc3n2)cc1, the max dye-equivalent concentration is reported as 52 nM (active).
With CC(=C1C(=O)c2ccccc2C1=O)N1CCN(c2ccccn2)CC1 the max dye-equivalent concentration was “inactive”.
For Cc1cc(C(=O)COC(=O)CCCN2C(=O)c3ccccc3C2=O)c(C)n1C, the max dye-equivalent concentration was “inactive”.
In the case of CN1C(=O)C[C@H](c2ccccc2)C1=O, the max dye-equivalent concentration is reported as “inactive”.
With Cc1nonc1OCCn1nnnc1N the max dye-equivalent concentration was “inactive”.
With Cn1c(SCC(=O)c2cccs2)nnc1-c1ccco1 the max dye-equivalent concentration was “inactive”.
For O=C1NC(=O)[C@@](Cc2ccccc2)(c2cccnc2)N1, the max dye-equivalent concentration was “inactive”.
For COC(=O)COc1ccc(S(=O)(=O)N2CCOCC2)cc1, the max dye-equivalent concentration was “inactive”.
For COC(=O)c1ccc(N(CC(=O)NC2CCCC2)C(=O)CNC(=O)c2ccco2)cc1, the max dye-equivalent concentration was “inactive”.
For CC(CN1CCCCC1)OC(=O)c1ccccc1Cl (stereo not given), the max dye-equivalent concentration was “inactive”.
In the case of COC(=O)c1sc(NC(=O)c2ccc(OC)cc2OC)nc1C, the max dye-equivalent concentration is reported as “inactive”.
With COc1ccc(-n2c(C)nc3c(cnn3-c3ccccc3)c2=O)cc1 the max dye-equivalent concentration was “inactive”.
With CCOC(=O)Cc1c(C)nc2c(C#N)c(C)nn2c1C the max dye-equivalent concentration was 11 nM (active).
For O=C(CN(Cc1ccccc1)C(=O)c1ccc2c(c1)OCCO2)NCc1ccc2c(c1)OCO2, the max dye-equivalent concentration was “inactive”.
In the case of O=C(O)c1ccc(C(=O)O)c2c(C(=O)O)ccc(C(=O)O)c12, the max dye-equivalent concentration is reported as “inactive”.
For O=C(O)c1cscn1, the max dye-equivalent concentration was “inactive”.
With O=C(CSc1nnc(-c2ccco2)n1CC1CCCO1)c1ccccc1 (stereo not given) the max dye-equivalent concentration was “inactive”.
For COCCNC(=O)C(c1ccc(C)o1)N(Cc1cccs1)C(=O)c1snc(C(N)=O)c1N (stereo not given), the max dye-equivalent concentration was 88 nM (active).
With Cc1cccc(NC(=O)CSc2nc3c(c(=O)[nH]2)CCC3)c1C the max dye-equivalent concentration was “inactive”.
In the case of CS(=O)(=O)N1CCC2(CC1)CN(Cc1cc(C(F)(F)F)cc(C(F)(F)F)c1)C2, the max dye-equivalent concentration is reported as “inactive”.
With COc1ccc(OC)c(NC(=O)CCN2CCC(C)CC2)c1 the max dye-equivalent concentration was “inactive”.
In the case of CCOc1ccc2nc(NCCNS(=O)(=O)c3ccccc3)c(C#N)cc2c1, the max dye-equivalent concentration is reported as 86 nM (active).
In the case of O=C(c1ccco1)N1CCC2(CC1)CN(c1ncccn1)C2, the max dye-equivalent concentration is reported as “inactive”.
With CCn1c(SCC(=O)Nc2ccc3c(c2)OCCO3)nc2c(c1=O)SC(C)C2 (stereo not given) the max dye-equivalent concentration was “inactive”.
In the case of Cc1ccc(NC2=NC(c3ccccc3)n3c(nc(C)cc3=O)N2)cc1 (stereo not given), the max dye-equivalent concentration is reported as “inactive”.
With C(=C\c1ccccc1)/CSc1nnc(-c2cccnc2)n1Cc1ccco1 the max dye-equivalent concentration was “inactive”.
With CCOC(=O)C1C(=O)C=C(c2ccc(OC)cc2)CC1c1ccco1 (stereo not given) the max dye-equivalent concentration was 11 nM (active).
In the case of CCN1CCN(c2ncnc3c2oc2nc(C)c4c(c23)CC(C)(C)OC4)CC1, the max dye-equivalent concentration is reported as “inactive”.
For O=P(O)(CP(=O)(c1ccccc1)c1ccccc1)c1ccccc1, the max dye-equivalent concentration was “inactive”.
In the case of Cc1c(C)c2cc3c4c(oc3c(C)c2oc1=O)CCCC4, the max dye-equivalent concentration is reported as 25 nM (active).
In the case of O=C(Nc1ccncc1)c1c(F)cccc1F, the max dye-equivalent concentration is reported as “inactive”.
With O=C(Nc1cccc(NC(=O)N2CCN(c3ccccc3)CC2)c1)N1CCN(c2ccccc2)CC1 the max dye-equivalent concentration was “inactive”.
In the case of CC1(C)Cc2c(sc3nc4n(c(=N)c23)CCCCC4)CO1, the max dye-equivalent concentration is reported as “inactive”.
For Cc1ccc2c(NC(=O)C3CC3)cccc2n1, the max dye-equivalent concentration was “inactive”.
For CC1(C)S[C@@H]2[C@@H](NC(=O)[C@@H](N)c3ccccc3)C(=O)N2[C@H]1C(=O)O, the max dye-equivalent concentration was 44 nM (active).
In the case of CCOC(=O)N1CCN(CC(=O)Nc2cc(C)nn2-c2nc3ccccc3s2)CC1, the max dye-equivalent concentration is reported as “inactive”.
With Cc1ccc(S(=O)(=O)N2CCC(N3CCCCCC3)CC2)cc1 the max dye-equivalent concentration was “inactive”.
For Cc1cc(NC(=O)CCC(=O)N(c2ccccc2)C(C(=O)NC2CCCC2)c2ccncc2)no1 (stereo not given), the max dye-equivalent concentration was “inactive”.
In the case of CCCC(=O)Nc1ccc(C(=O)NCCCn2ccnc2)cc1, the max dye-equivalent concentration is reported as “inactive”.
With CC(C)CCNc1nc(N2CCCC2)c2c(c1C#N)CCN(C)C2 the max dye-equivalent concentration was 33 nM (active).
In the case of C[C@H](CCC(=O)NCC(=O)O)[C@H]1CC[C@H]2[C@H]3[C@@H](C[C@@H](O)[C@]12C)[C@]1(C)CC[C@H](O)C[C@@H]1C[C@@H]3O, the max dye-equivalent concentration is reported as “inactive”.
With c1coc(-c2nc3nc4ccccc4n3nc2-c2ccco2)c1 the max dye-equivalent concentration was “inactive”.
For CCC(C)Sc1nc2c(c(=O)[nH]c(=O)n2C)n1CC(O)COc1cccc2ccccc12 (stereo not given), the max dye-equivalent concentration was “inactive”.
For Cc1ccc(NC(=O)N2CCC(C(=O)NCc3ccc(F)cc3)CC2)cc1, the max dye-equivalent concentration was “inactive”.
With CCOC(=O)c1cc2n(c1C)-c1ccccc1C2=O the max dye-equivalent concentration was “inactive”.
For COc1ccc(C2CC(c3ccc(C)cc3)Nc3nc(N)nn32)cc1 (stereo not given), the max dye-equivalent concentration was 2800 nM (active).
In the case of CCCC(=O)Nc1nnc(CC(=O)OCC)s1, the max dye-equivalent concentration is reported as “inactive”.
With CCOC(=O)c1sc(NC(=O)c2cc(S(=O)(=O)N3CCOCC3)ccc2C)nc1C the max dye-equivalent concentration was “inactive”.
With COc1cccc(Cn2c(=O)c(-c3cc(F)cc(F)c3)nc3cnc(OC)nc32)c1 the max dye-equivalent concentration was “inactive”.
With N#CC(C(=O)c1ccc(S(=O)(=O)N2CCCCCC2)cc1)c1nc2ccccc2[nH]1 (stereo not given) the max dye-equivalent concentration was 52 nM (active).
In the case of Clc1cccc(Cl)c1Cn1nnc(-c2cccs2)n1, the max dye-equivalent concentration is reported as “inactive”.
With CCC(CC)C(=O)Nc1cc(C(=O)OC)cc(C(=O)OC)c1 the max dye-equivalent concentration was “inactive”.
With O=C(CC1CCCCC1)Nc1c2c(nn1-c1ccc(F)cc1)CS(=O)(=O)C2 the max dye-equivalent concentration was “inactive”.
For COc1ccc2c(CC(=O)Nc3nnc(C4CC4)s3)coc2c1, the max dye-equivalent concentration was 12 nM (active).
With COc1ccc2c(c1)C(C)=CC(C)(C)N2C(=O)CNCc1ccc2c(c1)OCO2 the max dye-equivalent concentration was “inactive”.
In the case of CC1CN(C(=O)CN2C(=O)NC(C)(c3ccccc3)C2=O)CC(C)O1 (stereo not given), the max dye-equivalent concentration is reported as “inactive”.
For Cc1[nH]c2ccccc2c1C(=O)CSCC(=O)O, the max dye-equivalent concentration was “inactive”.
With Clc1ccc(C=Nc2ccc3c(c2)Cc2ccccc2-3)c(Cl)c1 the max dye-equivalent concentration was “inactive”.
In the case of Cn1cccc1C(=O)NC(=O)COC(=O)Cc1coc2ccc3ccccc3c12, the max dye-equivalent concentration is reported as 38 nM (active).
For Fc1ccc(-c2ccc(-c3nn4c(-c5ccco5)nnc4s3)o2)cc1, the max dye-equivalent concentration was 68 nM (active).
For c1ccc(CCN2CCN=C2Cc2ccccc2)cc1, the max dye-equivalent concentration was “inactive”.
In the case of CCC(c1nnnn1C1CCCC1)N1CCN(C(=O)c2ccco2)CC1 (stereo not given), the max dye-equivalent concentration is reported as “inactive”.
In the case of CCOC(=O)CSc1nncc2ccc(OC)c(OC)c12, the max dye-equivalent concentration is reported as “inactive”.
In the case of N#Cc1c2c(c(N3CCN(CCO)CC3)n3c1nc1ccccc13)CCCC2, the max dye-equivalent concentration is reported as 23 nM (active).
For CCOc1ccc(Nc2oc(Cc3ccccc3)nc2C#N)cc1, the max dye-equivalent concentration was “inactive”.
For Cc1cc(=O)cc(C)[nH]1, the max dye-equivalent concentration was “inactive”.
In the case of CC1(c2ccccc2Cl)NC(=O)N(CC(=O)NC(=O)NCc2ccco2)C1=O (stereo not given), the max dye-equivalent concentration is reported as “inactive”.
In the case of Cc1cc(OCC(=O)O)c(Cl)cc1Cl, the max dye-equivalent concentration is reported as “inactive”.
In the case of CC(C)c1nnc(NC(=O)C2CCCN2S(=O)(=O)c2ccc(Cl)cc2)s1 (stereo not given), the max dye-equivalent concentration is reported as “inactive”.
In the case of CC(=O)N1CCN(CCN=CC2=C(O)CC(C)(C)CC2=O)CC1, the max dye-equivalent concentration is reported as “inactive”.
In the case of CN1CCN(C(=O)C2C3C=CC(C3)C2C(=O)O)CC1 (stereo not given), the max dye-equivalent concentration is reported as “inactive”.
For Cc1cc(=O)oc(C)c1C(=O)NC1CC(C)(C)NC(C)(C)C1, the max dye-equivalent concentration was “inactive”.
For O=C(OC1CCOC1=O)c1ccc(-c2nc3ccccc3s2)s1 (stereo not given), the max dye-equivalent concentration was 1100 nM (active).
In the case of O=C(Nc1ccc(-c2nnc(-c3ccccc3)o2)cc1)C1CCCO1 (stereo not given), the max dye-equivalent concentration is reported as “inactive”.
For CCSc1nc(=S)n(CC)c(C)c1C(C)=O, the max dye-equivalent concentration was “inactive”.
With CO[C@@H]1/C=C\O[C@]2(C)Oc3c(C)c(O)c4c(O)c(c(CN(C)C)c(O)c4c3C2=O)NC(=O)/C(C)=C\C=C[C@@H](C)[C@@H](O)[C@H](C)[C@@H](O)[C@H](C)[C@H](OC(C)=O)[C@@H]1C the max dye-equivalent concentration was “inactive”.
In the case of COc1ccccc1-c1nc(NCCNC(C)=O)c2ccccc2n1, the max dye-equivalent concentration is reported as “inactive”.
In the case of Cc1nc2nc[nH]n2c(=O)c1NC(=O)c1cccc(OCC(C)C)c1, the max dye-equivalent concentration is reported as “inactive”.
In the case of COc1ccc(CCn2c(=N)c(C(=O)NCc3ccco3)cc3c(=O)n4cccc(C)c4nc32)cc1, the max dye-equivalent concentration is reported as 15 nM (active).
For O=C(CC1NCCNC1=O)Nc1ccc(Oc2ccccc2)cc1 (stereo not given), the max dye-equivalent concentration was “inactive”.
For C=CCSC1=C(C#N)C(c2cc(Br)c(O)c(OC)c2)CC(=O)N1 (stereo not given), the max dye-equivalent concentration was “inactive”.
For C=C(C)c1cccc(C(C)(C)NC(=O)N2CCN(c3ncccn3)CC2)c1, the max dye-equivalent concentration was “inactive”.
For Cc1c(NC(=O)C(C)OC(=O)c2cc3c4ccccc4n(C)c3s2)c(=O)n(-c2ccccc2)n1C (stereo not given), the max dye-equivalent concentration was 170 nM (active).
For CS(=O)(=O)N1CCC2(CC1)CN(c1ccncc1)C2, the max dye-equivalent concentration was “inactive”.
For C[N+](C)(CCCCCC[N+](C)(C)CCCN1C(=O)c2cccc3cccc(c23)C1=O)CCCN1C(=O)c2cccc3cccc(c23)C1=O, the max dye-equivalent concentration was 260 nM (active).
For CCN(CC)CCN1C(=O)C(=O)/C(=C(/O)c2ccc(OC)c(OC)c2)C1c1ccccn1 (stereo not given), the max dye-equivalent concentration was 42 nM (active).
For CCOC(=O)CC1C(=O)NCCN1C(=O)COc1ccc(Br)cc1C (stereo not given), the max dye-equivalent concentration was “inactive”.
For O=C(Cn1c(-c2ccc(Cl)cc2)noc1=O)N1CCN(c2ccccc2F)CC1, the max dye-equivalent concentration was “inactive”.
For COc1ccc(CNc2ncncc2-c2ccccc2OC)c(OC)c1, the max dye-equivalent concentration was “inactive”.
For COc1ccc2[nH]c(=O)c(CN(CC3CCCO3)C(=O)Nc3ccccc3)cc2c1 (stereo not given), the max dye-equivalent concentration was 100 nM (active).
With CCOc1ccc(-c2nnn(CC(=O)N3CCN(c4ccc(OC)cc4)CC3)n2)cc1OCC the max dye-equivalent concentration was “inactive”.
For COc1cccc(-c2nc(S(=O)(=O)c3ccccc3)c(N3CCOCC3)o2)c1, the max dye-equivalent concentration was “inactive”.
In the case of O=C(NCc1ccccn1)c1cnc2sccn2c1=O, the max dye-equivalent concentration is reported as “inactive”.
In the case of Cc1ccccc1-c1nc(N(C)Cc2ccco2)c2ccccc2n1, the max dye-equivalent concentration is reported as “inactive”.
With COCCN1Cc2cccc(C(=O)Nc3ccccc3OC)c2C1=O the max dye-equivalent concentration was “inactive”.
